An excerpt weighted towards active compounds, which were near 3.6% of everything screened.
HCT116 PTEN-null – suppresses growth of cells with PTEN deletion; viability, % at 10 µM; HCT116 PTEN-null viability, CellTiter-Glo, 60 h; stronger effect = lower value; AID 827; 140,000 tested, 1.2% active;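 active means viability at or below a set limit, 4 SD under the median of all tested compounds, cut at about 3.7% in these data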;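 further: PTEN knockout HCT116 line with beta catenin targeted HCT116 as companion control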
DAT uptake mod – changed human dopamine transporter uptake under cocaine IC80 | Q01959 | LLC-PK1 hDAT cells, [14C]-dopamine uptake with cocaine IC80; actives deviate in either direction | B-score at 10 µM | 110,000 tested, 1.3% active | AID 449768;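 active means Z score or B-score, a plate-position-corrected score, falls beyond the plate's 99.7% confidence bounds, in either direction; inactive means both scores lie inside the 99.7% bounds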
Target sequence (Q01959 whole entry, looked up): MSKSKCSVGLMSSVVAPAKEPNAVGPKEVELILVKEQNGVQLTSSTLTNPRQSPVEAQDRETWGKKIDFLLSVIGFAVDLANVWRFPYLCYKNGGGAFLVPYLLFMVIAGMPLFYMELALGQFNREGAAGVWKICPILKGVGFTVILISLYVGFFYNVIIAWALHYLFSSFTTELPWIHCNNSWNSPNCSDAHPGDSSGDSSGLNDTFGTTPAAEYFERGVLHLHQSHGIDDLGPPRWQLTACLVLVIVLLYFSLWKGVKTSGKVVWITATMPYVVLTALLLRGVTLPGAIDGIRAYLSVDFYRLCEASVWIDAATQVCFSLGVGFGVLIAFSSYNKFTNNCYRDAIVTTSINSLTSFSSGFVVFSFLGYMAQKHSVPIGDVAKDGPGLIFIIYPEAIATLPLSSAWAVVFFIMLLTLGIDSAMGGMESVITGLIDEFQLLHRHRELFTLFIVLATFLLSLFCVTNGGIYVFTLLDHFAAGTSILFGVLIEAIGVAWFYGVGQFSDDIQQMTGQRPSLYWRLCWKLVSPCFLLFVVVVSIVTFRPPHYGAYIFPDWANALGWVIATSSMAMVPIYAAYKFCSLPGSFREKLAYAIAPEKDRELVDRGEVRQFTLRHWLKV
bCat KO growth – beta-catenin-lacking colon tumor cell growth suppression. viability, % at 10 µM. AID 818. HCT116 beta-catenin knockout viability, CellTiter-Glo, 60 h; stronger effect = lower value. 140,000 tested, 1.5% active;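 active means viability at or under a set limit, the compound median less 4 SD, cut at about 6% in these data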
WT yeast gro inh – growth inhibition of WT yeast, mitochondrial fusion screen. inhibition, % at 10 µM. AID 1362. mitochondrial fusion phenotypic screen, WT strain. 190,000 tested, 2.1% active; in the data active means inhibition above about 58%; tested in S. cerevisiae
Each line names hits and unclear results; the compound was inactive in the other large screens.

COC(=O)Cn1nc(-c2ccc(C)cc2)c2ccccc2c1=O	WT yeast gro inh 64 (no result: HCT116 PTEN-null, DAT uptake mod, bCat KO growth)
COc1ccc(-c2onc(C)c2-c2cscn2)c(O)c1	none (no result: HCT116 PTEN-null, DAT uptake mod, bCat KO growth)
CCCCNC(=O)c1cc2ccccc2s1	none (no result: HCT116 PTEN-null, DAT uptake mod, bCat KO growth)
COc1ccc2cc(CN(Cc3cccnc3)Cc3nnnn3Cc3ccccc3)c(=O)[nH]c2c1	DAT uptake mod 2.2
CCN(c1ccccc1)S(=O)(=O)c1cc(C(=O)Nc2ccc(F)c(F)c2)ccc1F	HCT116 PTEN-null 3.4, bCat KO growth 4.5 (no result: DAT uptake mod)
CC(=O)Nc1nc(C)c(-c2csc(Nc3ccc(O)cc3)n2)s1	none
COc1cc(/C=C/C(=O)c2ccc(NS(=O)(=O)c3ccc(C)cc3)cc2)ccc1OC(F)F	HCT116 PTEN-null 2.9, bCat KO growth 4.8 (no result: DAT uptake mod)
N#Cc1cc2c(nc1Cl)CCCC2	none (no result: DAT uptake mod)
O=C(Nc1nnc(-c2ccco2)s1)c1ccccc1	none
O=C(OCC1OC2OC3(CCCCC3)OC2C2OC3(CCCCC3)OC12)c1ccccc1 (centres undefined)	WT yeast gro inh 74 (no result: DAT uptake mod)
COC(=O)c1cc2nc(-c3ccc(OC)cc3)cc(C(F)(F)F)n2n1	DAT uptake mod -2.2
O=c1ccccn1CCOc1ccccc1Cl	none (no result: DAT uptake mod)
C#CCOCCOCCOCCNc1nc(N2CCN(C(=O)[C@H](CCCCN)n3cc(C(N)CO)nn3)CC2)nc(N2CCN(C(=O)[C@H](CCCCN)n3cc(C(N)COC(=O)C(F)(F)F)nn3)CC2)n1 (some centres undefined)	none (no result: HCT116 PTEN-null, bCat KO growth, WT yeast gro inh)
COc1ccc(-c2cc(C(F)(F)F)n3nc(C(=O)NCc4ccco4)c(Cl)c3n2)cc1	bCat KO growth 4.4
O=S(Cc1ccccc1)CC(O)(c1ccc(Cl)cc1)c1ccc(Cl)cc1 (centres undefined)	bCat KO growth 5.7
CCCc1c2ccccc2nc2ccccc12	none (no result: DAT uptake mod)
COCCN(C(=O)Cc1cccs1)C(C(=O)NCc1ccc(OC)cc1)c1ccc(C(C)C)cc1 (centres undefined)	WT yeast gro inh 61
CCN(CC)CCNc1ncnc2c1sc1nc(N3CCOCC3)c3c(c12)CC(C)(C)SC3	HCT116 PTEN-null 1.5, bCat KO growth 1.6
CC1(C)Cc2c(c(N3CCOCC3)nc3sc4c(N5CCOCC5)nnnc4c23)CS1	none (no result: DAT uptake mod)
O=C(COC(=O)CC1CC2CCC1C2)Nc1cc([N+](=O)[O-])ccc1F (centres undefined)	none (no result: HCT116 PTEN-null, DAT uptake mod, bCat KO growth)
Fc1ccc(NC(=S)Nc2ccccc2N2CCOCC2)cc1Cl	WT yeast gro inh 61 (no result: HCT116 PTEN-null, DAT uptake mod, bCat KO growth)
Oc1ccc(/C=N/N(Cc2ccccc2)c2ccccc2)c(O)c1O	none (no result: HCT116 PTEN-null, DAT uptake mod, bCat KO growth)
COCCNC(=O)CSc1c2c(nc3ccc(Cl)cc13)CCCC2	none (no result: HCT116 PTEN-null, DAT uptake mod, bCat KO growth)
C#CC(=O)N(c1cc(OC)ccc1OC)C(C(=O)NC1CCCC1)c1cccs1 (centres undefined)	HCT116 PTEN-null 1.0, bCat KO growth 0.7
NC(=O)c1ccsc1NC(=O)c1ccc2c(c1)CCCC2	WT yeast gro inh 70
COc1nc2ccccc2nc1CCC(=O)O	none (no result: HCT116 PTEN-null, DAT uptake mod, bCat KO growth)
CN(C)/C=C(/C#N)C(=O)c1cccc(Oc2ccc(C(C)(C)C)cc2)c1	WT yeast gro inh 65
CC(C)Cn1c(N)c(C(=O)COC(=O)CC23CC4CC(CC(C4)C2)C3)c(=O)n(C)c1=O	WT yeast gro inh 85.3
C/C(=N\NC(=S)NCc1ccccc1)c1cccs1	none (no result: HCT116 PTEN-null, DAT uptake mod, bCat KO growth)
CC1C(=O)CC(c2ccccc2)N(C)C1c1ccccc1 (centres undefined)	none
Cc1ccc(C(=O)N(CCCN(C)C)c2nc3ccc(Cl)cc3s2)cc1C	WT yeast gro inh 89.5 (no result: HCT116 PTEN-null, DAT uptake mod, bCat KO growth)
C/C(=N\NC(=S)NCc1ccccc1)c1ccc2ccccc2c1OC(F)F	WT yeast gro inh 68.2 (no result: HCT116 PTEN-null, DAT uptake mod, bCat KO growth)
CC(C1CC1)N(Cc1ccccc1)C(=S)Nc1cccc(C(F)(F)F)c1 (centres undefined)	WT yeast gro inh 76 (no result: DAT uptake mod)
O=C(Nc1cccc(C(F)(F)F)c1)c1ccco1	none
CCCOC(=O)c1ccc(-c2c(C)noc2-c2ccc(OC)cc2O)o1	DAT uptake mod 2.85
CC(=O)Nc1ccc(OC(=O)c2ccc(Br)c([N+](=O)[O-])c2)cc1	none (no result: HCT116 PTEN-null, DAT uptake mod, bCat KO growth)
CCCCn1c(-c2csc3c2CCC(C)C3)n[nH]c1=S (centres undefined)	WT yeast gro inh 76
C[C@@H](C(=O)NCc1ccccn1)[C@@H]1C[C@@]1(C)[C@@H](NC(=O)OCc1ccccc1)c1ccccc1	none
O=C(/C=C/c1ccccc1[N+](=O)[O-])c1ccccc1Br	WT yeast gro inh 69.1 (no result: HCT116 PTEN-null, DAT uptake mod, bCat KO growth)
CC1CCCN(CCOCCOc2ccc(Cl)cc2Br)C1 (centres undefined)	bCat KO growth 5.3
Cc1cccc(NC(=S)N=Nc2c(O)[nH]c3ccccc23)c1	WT yeast gro inh 59.0 (no result: DAT uptake mod)
Cc1cc(C)c2nc(SCC(=O)NCCC3=CCCCC3)cc(C)c2c1	none (no result: DAT uptake mod)
CN(c1ccccc1)c1nc(N2CCCC2)nc(-n2ccnc2)n1	none
